The values below come from PubChem BioAssay (Tox21).

Results filed as inconclusive are left out. Activity calls are given as the source filed them. Unless noted, the call rests on the fitted dose curve.

Assay [1] is described as follows: Nuclear factor erythroid 2-related factor 2/antioxidant responsive element (Nrf2/ARE) small molecule agonists: qHTS cell viability counter screen in human keratinocytes (AID 1919968; active means well fitted curve in the direction sought with a large enough effect in the repeat runs; an effect the other way counts as inactive or inconclusive; further: nearly all actives have a fitted effect of over 55% in size; further: potency means the concentration at half of the fitted maximal effect). The method, boiled down: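 Seed 1,500 KeratinoSens cells per well, then incubate 5 h at 37 C/5% CO2. Add compounds in DMSO and incubate 23 h. Add CellTiter-Fluor, wait 1 h and read fluorescence.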
A general note: qHTS replaces the single test concentration by a dilution series.

Assay [2] is described as follows: Nuclear factor erythroid 2-related factor 2/antioxidant responsive element (Nrf2/ARE) small molecule agonists: luciferase reporter gene qHTS assay in human keratinocytes (AID 1919969). Further: nearly all actives have a fitted effect of over 35% in size. Further: potency means the concentration at half of the fitted maximal effect.
For assay [3], the target named is Gonadotropin-releasing hormone receptor (Homo sapiens) (UniProt P30968). The assay is described as follows: Human gonadotropin-releasing hormone receptor (GnRHR) small molecule agonists, calcium flux assay in GnRHR-HEK293 cells (AID 1920063). Further: nearly all actives have a fitted effect of over 35% in size. The method, boiled down: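 Cells: HEK293 stably expressing human GnRHR. Steps: overnight (18 h) culture, 1 h calcium dye loading at 37 C, compound addition, kinetic fluorescence read at 480/540 nm. Each compound tested at 15 concentrations in triplicate.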
Gonadotropin-releasing hormone receptor (Homo sapiens), sequence (P30968 whole entry, looked up): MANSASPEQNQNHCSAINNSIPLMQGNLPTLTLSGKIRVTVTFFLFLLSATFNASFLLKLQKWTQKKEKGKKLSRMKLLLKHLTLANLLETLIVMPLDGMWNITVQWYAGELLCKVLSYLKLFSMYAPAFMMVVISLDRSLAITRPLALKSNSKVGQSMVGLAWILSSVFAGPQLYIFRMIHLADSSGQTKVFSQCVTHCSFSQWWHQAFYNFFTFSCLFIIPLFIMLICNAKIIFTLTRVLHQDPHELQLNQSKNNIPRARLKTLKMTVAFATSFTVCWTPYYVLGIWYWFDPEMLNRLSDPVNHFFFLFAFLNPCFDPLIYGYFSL

The target in assay [4] is KiSS-1 receptor (Homo sapiens) (UniProt Q969F8). The assay is described as follows: Human kisspeptin (KISS1R) small molecule agonists, calcium flux assay in KISS1R-HEK293 cells (AID 1920064; active means well fitted curve in the direction sought with a large enough effect in the repeat runs; an effect the other way counts as inactive or inconclusive). The method, boiled down: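 Cells plated and incubated 18 h; dye added, 1 h at 37 C; compounds in DMSO pinned in; signal read at 480/540 nm every second for 3 min. Each compound tested at 15 concentrations in triplicate.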
KiSS-1 receptor (Homo sapiens), sequence (Q969F8 whole entry, looked up): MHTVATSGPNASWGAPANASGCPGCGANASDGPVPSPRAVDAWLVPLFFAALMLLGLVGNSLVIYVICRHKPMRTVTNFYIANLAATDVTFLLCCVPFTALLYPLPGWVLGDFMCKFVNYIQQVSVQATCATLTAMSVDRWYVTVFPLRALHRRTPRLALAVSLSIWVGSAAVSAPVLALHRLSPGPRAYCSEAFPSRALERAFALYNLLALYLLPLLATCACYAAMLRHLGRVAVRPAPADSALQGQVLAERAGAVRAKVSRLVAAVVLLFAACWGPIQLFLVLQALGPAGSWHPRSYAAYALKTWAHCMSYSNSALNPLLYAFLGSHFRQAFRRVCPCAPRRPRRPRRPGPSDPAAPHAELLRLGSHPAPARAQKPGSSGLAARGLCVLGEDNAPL
For orientation: Calcium assays in cells follow changes in intracellular calcium, usually with a dye or a luminescent sensor.

A short description of assay [5]: G protein-coupled receptor (GPCR) small molecule agonists, calcium flux assay: HEK293 wild type cell line counter screen (AID 1920065). In a few lines:
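Counter-screen of the Tox21 10K library for non-specific calcium release: dye-loaded cells received compounds in DMSO and were monitored by kinetic fluorescence (480/540 nm, 3 min). Fifteen concentrations, run in triplicate.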

The nature of assay [6]: p53 small molecule agonists, cell-based qHTS assay with human liver microsomes: qHTS cell viability counter screen (AID 1963579). Further: nearly all actives have a fitted effect of over 45% in size. In a few lines:
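p53RE-bla cells, 4,000/well, dosed 5 hours after plating, with human liver microsomes (0.5 mg/mL final) plus NADPH (0.5 mg/mL final), 16 hours at 37 C. Viability read as CellTiter-Glo luminescence after 30 min at room temperature.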

Assay [7] is described as follows: p53 small molecule agonists, cell-based qHTS assay with rat liver microsomes: qHTS cell viability counter screen (AID 1963580). Further: nearly all actives have a fitted effect of over 45% in size. The method, boiled down: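 Intracellular ATP, by CellTiter-Glo luminescence, defines viability. HCT-116 p53RE-bla cells, 4,000 per well, were compound-treated in the presence of rat liver microsomes and NADPH for 16 h at 37 C.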
Assay [8] is described as follows: p53 small molecule agonists, cell-based qHTS assay: qHTS cell viability counter screen (AID 1963581). Further: nearly all actives have a fitted effect of over 45% in size. Further: potency means the concentration at half of the fitted maximal effect. The method, boiled down: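 Cells: HCT-116 with p53 response element-driven beta-lactamase. Treatment: 16 h, 37 C, compounds in DMSO. Read: CellTiter-Glo luminescence after 30 min RT.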
Assay [9] can be described thus: p53 small molecule agonists, cell-based qHTS assay (AID 1963582; active means well fitted activation curve with a large enough effect in the signal ratio in the repeat runs, not every such curve was filed as active; the % refers to the signal ratio). The method, boiled down:
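Quantitative HTS in p53RE-bla cells: after a 5 h settling period, compounds delivered in DMSO were left on cells for 16 h at 37 C, and reporter induction was measured as fluorescence following 2 h substrate loading.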

Assay [10] deals with 5-hydroxytryptamine receptor 2A (Homo sapiens) (UniProt P28223). The assay is described as follows: 5-hydroxytryptamine receptor 2A (HTR2A) small molecule agonists, cell-based qHTS assay (AID 1963587). Further: nearly all actives have a fitted effect of over 30% in size. The method, boiled down: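 Kinetic calcium-flux fluorescence (2 min, 1 sec intervals) after compound addition in agonist mode. HTR2A-CHO cells were cultured 18 h, then dye-loaded 1 h at 37 C.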
5-hydroxytryptamine receptor 2A (Homo sapiens), sequence (P28223 whole entry, looked up): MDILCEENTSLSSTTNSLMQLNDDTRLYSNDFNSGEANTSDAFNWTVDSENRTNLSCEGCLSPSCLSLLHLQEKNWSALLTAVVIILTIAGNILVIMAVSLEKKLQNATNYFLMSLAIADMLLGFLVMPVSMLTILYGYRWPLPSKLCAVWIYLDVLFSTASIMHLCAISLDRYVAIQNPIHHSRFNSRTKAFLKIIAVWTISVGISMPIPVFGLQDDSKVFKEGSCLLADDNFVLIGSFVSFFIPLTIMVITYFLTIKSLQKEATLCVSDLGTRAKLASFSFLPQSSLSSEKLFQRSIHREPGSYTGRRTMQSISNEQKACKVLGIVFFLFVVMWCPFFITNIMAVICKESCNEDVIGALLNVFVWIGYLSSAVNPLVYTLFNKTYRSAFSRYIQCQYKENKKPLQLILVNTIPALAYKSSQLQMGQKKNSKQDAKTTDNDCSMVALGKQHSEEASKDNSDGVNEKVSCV

The target in assay [11] is Muscarinic acetylcholine receptor M1 (Homo sapiens) (UniProt P11229). The assay is described as follows: Cholinergic receptor muscarinic 1 (CHRM1) small molecule antagonists, cell-based qHTS assay (AID 1963588). Further: nearly all actives have a fitted effect of over 40% in size. The method, boiled down:
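CHRM1-CHO calcium-flux assay, antagonist mode. Cells were seeded 18 h, dye-loaded 1 h at 37 C and given compound for 5 min at RT, then acetylcholine was added at 50nM. FDSS fluorescence was read 3 min; 15 concentrations, three runs.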

Assay [12] has the same target. The experiment in a line: Cholinergic receptor muscarinic 1 (CHRM1) small molecule agonists, cell-based qHTS assay (AID 1963589). Further: nearly all actives have a fitted effect of over 35% in size. The method, boiled down:
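Agonist-mode qHTS in CHO cells stably carrying human muscarinic M1. Intracellular calcium is tracked by fluorescence every second after compound transfer; each compound runs at 15 concentrations in three independent runs.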

Assay [13] in a line: cAMP Responsive Elements (CRE) small molecule agonists, cell-based qHTS assay (AID 1963590). In a few lines:
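Agonist mode qHTS in CRE-bla HEK 293T cells: compounds dosed from DMSO for 3 h at 37 C/5% CO2, followed by LiveBLAzer B/G FRET substrate for 2 h at room temperature.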

A short description of assay [14]: cAMP Responsive Elements (CRE) small molecule antagonists, cell-based qHTS assay (AID 1963591; active means well fitted inhibition curve with a large enough effect in the signal ratio in the repeat runs, not every such curve was filed as active; the % refers to the signal ratio). The method, boiled down: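 Antagonist mode: test compounds are co-incubated with the adenylyl cyclase activator NKH477 (0.25 uM final) on CRE-bla HEK293T cells for 3 h at 37 °C, followed by LiveBLAzer substrate loading.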
Assay [15] deals with Beta-2 adrenergic receptor (Homo sapiens) (UniProt P07550). The experiment in a line: Adrenergic beta2 receptor (ADRB2) small molecule antagonists, cell-based qHTS assay (AID 1963592). Further: series mostly up to about 92 µM; nearly all actives have a fitted effect of over 50% in size. In a few lines:
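Cells (CHO, stable ADRB2 overexpression) incubated 18-20hr at 37C; compounds added from DMSO; agonist mix (1nM isoproterenol, 100uM IBMX, 25uM Ro-20-1724) added; 0.5hr RT; d2-cAMP and anti-cAMP-cryptate added; 1hr RT; 665/615 nm read.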

Assay [16] has as its target D(2) dopamine receptor (Homo sapiens) (UniProt P14416). The assay is described as follows: Dopamine D2 receptor (DRD2) small molecule agonists, cell-based qHTS assay (AID 1963594). Further: nearly all actives have a fitted effect of over 35% in size. The method, boiled down: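 cAMP accumulation in DRD2-HEK293 cells measured by HTRF after 1 h detection; compounds added 10 min before NKH477 (200nM […]) forskolin-analogue stimulation, 30 min at room temperature, with Ro20-1724 present at 0.1 mM final.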

For assay [17] the target is unchanged. The assay is described as follows: Dopamine D2 receptor (DRD2) small molecule antagonists, cell-based qHTS assay (AID 1963595; active means well fitted inhibition curve with a large enough effect in the signal ratio in the repeat runs, with a control signal flat; the % refers to the signal ratio). In a few lines:
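HTRF cAMP read-out at 665 and 620 nm emission (340 nm excitation). Antagonist mode: compounds were tested against 12 nM quinpirole in DRD2-HEK293 cells, with 200 nM NKH477 raising cAMP and 0.1 mM Ro20-1724 blocking its breakdown.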

The nature of assay [18]: p53 small molecule agonists, cell-based qHTS assay with rat liver microsomes (AID 1963578). In a few lines: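 p53RE-bla cells, 4,000/well, pre-incubated 5 h, then given compounds plus rat liver microsomes (0.5 mg/mL final) and NADPH (0.5 mg/mL final). Incubation 16 h at 37 C; beta-lactamase reporter read by LiveBLAzer fluorescence after 2 h at room temperature.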
The target of assay [19] is Beta-2 adrenergic receptor (Homo sapiens) (UniProt P07550). The assay is described as follows: Adrenergic beta2 receptor (ADRB2) small molecule agonists, cell-based qHTS assay (AID 1963593).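 Further: CHO cells stably overexpressing human ADRB2.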 In a few lines: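 CHO cells stably over-expressing ADRB2 were plated overnight at 37C, then dosed with compounds plus a stimulation mix containing 100uM IBMX and 25uM Ro-20-1724 for 0.5hr at room temperature. cAMP was measured by HTRF competition, 1hr.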
Beta-2 adrenergic receptor (Homo sapiens), sequence (P07550 whole entry, looked up): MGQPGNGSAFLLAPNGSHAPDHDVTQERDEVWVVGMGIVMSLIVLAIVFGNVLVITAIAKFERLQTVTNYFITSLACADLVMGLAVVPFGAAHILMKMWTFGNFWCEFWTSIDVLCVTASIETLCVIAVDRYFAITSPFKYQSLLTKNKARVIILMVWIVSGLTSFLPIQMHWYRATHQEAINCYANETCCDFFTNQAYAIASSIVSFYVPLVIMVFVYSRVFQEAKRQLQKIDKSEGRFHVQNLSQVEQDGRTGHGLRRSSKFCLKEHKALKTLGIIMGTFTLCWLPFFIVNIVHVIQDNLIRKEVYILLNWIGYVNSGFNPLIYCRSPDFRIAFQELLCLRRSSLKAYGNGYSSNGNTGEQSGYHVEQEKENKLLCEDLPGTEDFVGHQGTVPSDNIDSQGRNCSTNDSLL

For assay [20], the target named is 5-hydroxytryptamine receptor 2A (Homo sapiens) (UniProt P28223). The assay is described as follows: 5-hydroxytryptamine receptor 2A (HTR2A) small molecule antagonists, cell-based qHTS assay (AID 1963586). Further: nearly all actives have a fitted effect of over 45% in size. In a few lines: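 Antagonist-mode intracellular calcium assay: DOI (4 nM) added after 5 min compound pre-incubation at room temperature to dye-loaded HTR2A-CHO cells. Fluorescence followed for 3 min, sampled every second.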

D(2) dopamine receptor (Homo sapiens), sequence (P14416 whole entry, looked up): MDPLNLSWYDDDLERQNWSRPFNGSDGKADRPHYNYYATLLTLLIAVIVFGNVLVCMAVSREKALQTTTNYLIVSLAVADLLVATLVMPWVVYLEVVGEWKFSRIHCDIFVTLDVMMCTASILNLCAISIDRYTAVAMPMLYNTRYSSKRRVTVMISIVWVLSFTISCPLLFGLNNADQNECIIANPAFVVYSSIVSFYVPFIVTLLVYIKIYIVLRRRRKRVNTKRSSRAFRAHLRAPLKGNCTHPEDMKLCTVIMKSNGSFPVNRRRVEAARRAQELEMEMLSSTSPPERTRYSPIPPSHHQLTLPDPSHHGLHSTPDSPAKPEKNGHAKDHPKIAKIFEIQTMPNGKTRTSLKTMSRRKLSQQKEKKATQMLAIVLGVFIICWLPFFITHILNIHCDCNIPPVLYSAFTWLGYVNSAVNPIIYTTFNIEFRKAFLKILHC
Muscarinic acetylcholine receptor M1 (Homo sapiens), sequence (P11229 whole entry, looked up): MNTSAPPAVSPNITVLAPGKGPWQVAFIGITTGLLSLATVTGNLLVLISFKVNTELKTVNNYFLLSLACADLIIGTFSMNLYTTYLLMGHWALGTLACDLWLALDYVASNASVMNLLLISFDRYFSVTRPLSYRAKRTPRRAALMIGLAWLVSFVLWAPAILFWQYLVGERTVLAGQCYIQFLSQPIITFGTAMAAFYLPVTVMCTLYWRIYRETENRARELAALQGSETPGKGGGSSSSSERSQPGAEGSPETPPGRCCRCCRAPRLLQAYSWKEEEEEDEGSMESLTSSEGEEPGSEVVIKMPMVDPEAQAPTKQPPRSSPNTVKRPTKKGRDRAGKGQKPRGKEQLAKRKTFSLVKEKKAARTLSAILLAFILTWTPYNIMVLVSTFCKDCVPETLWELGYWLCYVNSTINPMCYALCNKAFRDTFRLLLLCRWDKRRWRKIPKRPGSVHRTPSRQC

Take `O=C1c2ccccc2-c2ccccc21`: the Potency result in assay [1], in [2], in [3], in assay [4], in assay [5] and in [6] was “inactive” each time. Moreover, the Potency entry in assay [7], in assay [8], in assay [9], in assay [10], in assay [11] and in assay [12] was “inactive” in each case. In addition, the Potency entry in assay [13], in assay [14], in [15], in assay [16] and in assay [17] was “inactive” each time.

For the molecule `COC(=O)c1ccc(C(=O)O)cc1`, the Potency result in assay [1], in assay [2], in assay [3], in [4], in [5] and in assay [7] was “inactive” each time. Besides, the Potency result in assay [10], in assay [11], in assay [12], in assay [13], in assay [14] and in assay [15] was “inactive” in each case. Also, in assay [17], the Potency result is “inactive”.

As to `CCCCN(CCN(CCCC)C(=O)N1CCOCC1)C(=O)N1CCOCC1`, the Potency is 29.8 µM (active) in [1] and 21.1 µM (active) in [2]. Further, the Potency result in assay [3], in assay [4], in assay [5], in [18], in assay [8] and in [9] was “inactive” in each case. Further, the Potency entry in assay [10], in assay [11], in [12], in [19], in assay [16] and in [17] was “inactive” throughout.

In the case of `CC(C)(C)CC(C)(C)c1ccc(O)c(Cc2ccc(Cl)cc2Cl)c1`, the Potency in [1] was 8.41 µM (active); in assay [8], 8.9 µM (active). The Potency result in [2], in assay [3], in [4], in assay [5], in [18] and in assay [6] was “inactive” in each case. Besides, the Potency entry in assay [7], in assay [20], in assay [10], in assay [11], in [12] and in [15] was “inactive” throughout. Further, the Potency entry in [16] was “inactive”.

With `CC1(C)CC(=O)CC(C)(C)N1`, the Potency result in [1], in [2], in assay [3], in assay [4], in [5] and in [18] was “inactive” in each case. The Potency result in [6], in assay [7], in assay [8], in assay [20], in assay [10] and in assay [11] was “inactive” throughout. In addition, the Potency entry in assay [12], in [13], in assay [14], in assay [15], in assay [16] and in [17] was “inactive” throughout.

Regarding `COC(=O)C1=C(C)NC(C)=C(C(=O)OCCc2ccc(N3CCN(C(c4ccccc4)c4ccccc4)CC3)cc2)C1c1cccc([N+](=O)[O-])c1` (stereo not drawn), the Potency entry in [1], in [2], in [3], in [4], in assay [5] and in [18] was “inactive” each time. The Potency result in assay [6], in [7], in [8], in [9], in assay [20] and in assay [10] was “inactive” in each case. Also, the Potency entry in [11], in [12], in [14], in assay [15], in assay [19] and in [17] was “inactive” each time.

On to `CC(=O)OCCC(C)CC(C)(C)C` (stereo not drawn), for which the Potency entry in assay [1], in [2], in [3], in [4], in assay [5] and in assay [18] was “inactive” in each case. The Potency entry in [6], in [7], in assay [8], in [9], in assay [20] and in assay [11] was “inactive” in each case. In addition, the Potency entry in assay [12], in [13], in assay [14], in assay [19] and in assay [16] was “inactive” each time.

Turning to `CCCCCC1Nc2cc(C(F)(F)F)c(S(N)(=O)=O)cc2S(=O)(=O)N1` (stereo not drawn), the Potency entry in assay [1], in [2], in assay [3], in [4], in assay [5] and in [18] was “inactive” throughout. In addition, the Potency result in assay [6], in assay [7], in assay [8], in assay [10], in [11] and in assay [12] was “inactive” each time. The Potency entry in [15], in assay [19], in assay [16] and in assay [17] was “inactive” each time.
